High-throughput results: PubChem BioAssay, National Center for Advancing Translational Sciences (NCATS)
An excerpt weighted towards active compounds, which were near 12% of everything screened.
JMJD2A Tudor inh – inhibitors of human JMJD2A Tudor domain; Potency, µM (doses to about 114 µM), inactives show at the top dose activity change, negative = inhibition, usual class: inhibitors; actives 4.4% (n = 390,000); AID 504339; O75164; AlphaScreen JMJD2A-Tudor / H3K4me3 peptide binding; note: % is set by controls: 0 for no effect and ±100 for the full control effect; nearly all actives have a fitted effect of over 50% in size
Sfp PPTase inh – Sfp phosphopantetheinyl transferase inhibition; Biochemical Sfp PPTase activity, qHTS; Potency, µM, without a hit: largest response in the series, negative = inhibition, usual class: inhibitors; actives 3.5% (n = 310,000);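 note: the enzyme is Sfp with the accession as filed and its product quenches rhodamine fluorescence; 0% = enzyme reaction without inhibitor and -100% = no enzyme wells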
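After 15 min at room temperature with compound, 15 nM Sfp received 5 uM rhodamine-CoA plus 12.5 uM BHQ-2-ybbR (50 mM Hepes pH 7.6, 10 mM MgCl2). Rate came from the fluorescence difference over 30 min, ex 525/em 598 nm.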
PLK1 PBD inh – inhibitors of human PLK1 polo-box domain binding. Potency, µM, inactives show max response, negative = inhibition, usual class: inhibitors. Plk1 PBD binding of FITC phosphopeptide, fluorescence polarization. actives 2.8% (n = 360,000). P53350; note: series mostly up to about 57 µM; % is set by controls: 0 for no effect and ±100 for the full control effect; nearly all actives have a fitted effect of over 65% in size
G9a block – inhibitors of human histone lysine methyltransferase G9a; Q96KQ7; G9a H3K9 monomethylation, AlphaScreen, 2 h; Potency, µM (series often up to 102 µM), inactives show top-dose activity, negative = inhibition, actives largely listed as inhibitors; actives 8.8% (n = 350,000); note: % is set by controls: 0 for no effect and ±100 for the full control effect; nearly all actives have a fitted effect of over 75% in size
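Enzyme 20 nM + cpd, 15 min RT; add b-H3K9 pep 500 nM / SAM 20 uM; 2 h RT; anti-H3K9me1 Ab 0.5 ug/mL + SA donor / anti-rabbit acceptor beads 20 ug/mL each, 10 min; AlphaScreen read.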
BAZ2B block – blocks human BAZ2B; Q9UIF8; AlphaScreen BAZ2B-H3K14Ac peptide displacement; Potency, µM (highest dose often 114 µM), inactives show at the highest dose activity change, negative = inhibition, actives largely listed as inhibitors; actives 4.4% (n = 360,000); AID 504333; note: % is set by controls: 0 for no effect and ±100 for the full control effect; nearly all actives have a fitted effect of over 60% in size
Target sequence (Q9UIF8 whole entry, looked up): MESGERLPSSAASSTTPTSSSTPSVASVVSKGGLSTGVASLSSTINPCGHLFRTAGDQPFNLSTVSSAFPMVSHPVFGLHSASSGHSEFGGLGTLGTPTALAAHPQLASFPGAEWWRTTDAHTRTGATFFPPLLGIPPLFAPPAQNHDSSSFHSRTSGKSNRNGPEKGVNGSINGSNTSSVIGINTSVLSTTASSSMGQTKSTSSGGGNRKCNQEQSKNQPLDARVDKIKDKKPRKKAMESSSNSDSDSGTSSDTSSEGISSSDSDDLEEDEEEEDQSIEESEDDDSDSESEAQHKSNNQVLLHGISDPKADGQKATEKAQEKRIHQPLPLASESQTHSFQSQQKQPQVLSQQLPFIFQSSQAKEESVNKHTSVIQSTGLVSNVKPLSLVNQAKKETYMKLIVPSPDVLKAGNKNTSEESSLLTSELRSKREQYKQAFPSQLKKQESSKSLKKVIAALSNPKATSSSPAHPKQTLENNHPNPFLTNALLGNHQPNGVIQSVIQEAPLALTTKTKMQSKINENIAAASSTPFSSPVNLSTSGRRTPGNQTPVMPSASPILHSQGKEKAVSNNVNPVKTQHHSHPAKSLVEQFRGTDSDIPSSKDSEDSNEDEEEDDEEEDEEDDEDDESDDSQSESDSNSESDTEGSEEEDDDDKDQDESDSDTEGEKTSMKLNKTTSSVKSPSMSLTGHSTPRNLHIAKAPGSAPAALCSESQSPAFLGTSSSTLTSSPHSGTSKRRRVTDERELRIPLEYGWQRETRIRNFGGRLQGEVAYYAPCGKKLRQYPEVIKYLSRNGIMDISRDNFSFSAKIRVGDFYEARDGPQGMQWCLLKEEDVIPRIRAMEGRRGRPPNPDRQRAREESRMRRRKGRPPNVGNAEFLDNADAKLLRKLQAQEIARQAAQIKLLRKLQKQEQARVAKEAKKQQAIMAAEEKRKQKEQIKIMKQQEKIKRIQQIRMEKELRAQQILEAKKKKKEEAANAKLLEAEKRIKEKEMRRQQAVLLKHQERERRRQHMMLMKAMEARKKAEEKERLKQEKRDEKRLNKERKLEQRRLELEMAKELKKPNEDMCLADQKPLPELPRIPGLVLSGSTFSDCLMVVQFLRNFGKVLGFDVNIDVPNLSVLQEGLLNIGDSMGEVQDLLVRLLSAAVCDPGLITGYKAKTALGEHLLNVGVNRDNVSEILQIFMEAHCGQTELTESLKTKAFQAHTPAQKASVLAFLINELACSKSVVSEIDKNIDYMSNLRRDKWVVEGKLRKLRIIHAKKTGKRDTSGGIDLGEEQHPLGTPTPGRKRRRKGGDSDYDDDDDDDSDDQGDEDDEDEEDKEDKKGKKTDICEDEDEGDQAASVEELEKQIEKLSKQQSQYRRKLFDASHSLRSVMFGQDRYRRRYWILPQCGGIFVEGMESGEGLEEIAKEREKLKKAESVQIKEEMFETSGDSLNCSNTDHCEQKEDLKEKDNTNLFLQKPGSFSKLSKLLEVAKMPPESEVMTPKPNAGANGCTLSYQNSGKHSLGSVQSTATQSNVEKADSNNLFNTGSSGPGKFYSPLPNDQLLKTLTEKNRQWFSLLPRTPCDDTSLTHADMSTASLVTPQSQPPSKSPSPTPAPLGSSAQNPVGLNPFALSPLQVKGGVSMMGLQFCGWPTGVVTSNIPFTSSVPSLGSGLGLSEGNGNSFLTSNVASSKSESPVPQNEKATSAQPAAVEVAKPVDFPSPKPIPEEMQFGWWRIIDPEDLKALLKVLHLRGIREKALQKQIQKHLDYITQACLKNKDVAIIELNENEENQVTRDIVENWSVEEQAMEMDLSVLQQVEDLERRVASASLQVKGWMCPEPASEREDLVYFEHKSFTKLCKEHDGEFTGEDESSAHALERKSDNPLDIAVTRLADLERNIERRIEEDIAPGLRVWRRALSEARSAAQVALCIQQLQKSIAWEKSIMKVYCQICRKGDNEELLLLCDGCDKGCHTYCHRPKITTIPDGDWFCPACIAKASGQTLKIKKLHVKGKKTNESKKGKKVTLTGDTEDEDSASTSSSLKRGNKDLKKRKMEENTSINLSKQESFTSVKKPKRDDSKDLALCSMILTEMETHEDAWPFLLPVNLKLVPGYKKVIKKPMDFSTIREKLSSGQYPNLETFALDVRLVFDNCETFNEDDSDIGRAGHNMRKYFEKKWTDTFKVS
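BAZ2B 50 nM plus b-H3(5-23)K14Ac 50 nM, PBS pH 7.4/0.01% Tween-20, 30 min RT; compound added (max 110 uM), 30 min RT; streptavidin donor/Ni-chelate acceptor beads 10 ug/mL final, 20 min dark; AlphaScreen read.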
HP1b binding inh – blocks HP1-beta chromodomain binding to methylated histone tails; P83916; AlphaScreen HP1-beta / biotin-H3K9me3 peptide binding; AID 540317; Potency, µM (doses to about 114 µM), for inactives: at the top dose activity change, negative = inhibition, usual class: inhibitors; actives 0.56% (n = 390,000); note: nearly all actives have a fitted effect of over 70% in size
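Compound inhibition of the preformed complex between 50 nM HP1-beta and 50 nM biotinylated H3K9me3 peptide was read by AlphaScreen. Buffer was PBS pH 7.4 with 0.01% Tween-20. Incubations ran 30 min at room temperature, with 10 ug/mL donor/acceptor beads.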
An asterisk follows results filed as active; ? = inconclusive; nt = no result shown; ! = a repeat was not active; [ ] = another dose, or the depositor's remark. Calls come from the whole dose curve; as a rule, active = well fitted curve in the direction sought with a large enough effect; inconclusive = small, poorly fitted or top-dose-only effect, or another doubt; inactive = no such curve, though single readings can be large; an effect the other way counts as inactive or inconclusive. Potency is the fitted concentration of half-maximal effect.

SMILES | JMJD2A Tudor inh | Sfp PPTase inh | PLK1 PBD inh | G9a block | BAZ2B block | HP1b binding inh
Cc1c(C(=O)NC2CC(C)(C)NC(C)(C)C2)oc2c(Cl)cccc12 | nt | nt | 1% | nt | nt | nt
Clc1cccc(OCCCN2CCCC2)c1Cl | 20µM* | 14% | -13% | ? | -31% | ?
C#CCOCCOCCOCCNc1nc(N2CCN(C(=O)[C@H](CCCCN)n3cc([C@@H](N)[C@H](C)CC)nn3)CC2)nc(N2CCN(C(=O)[C@H](CCC(=O)O)n3cc([C@@H](N)CCCCN)nn3)CC2)n1 | ? | nt | 1% | nt | nt | 65%
COc1cc(SC)ccc1C(=O)N(CC(=O)Nc1ccccc1Br)Cc1ccco1 | -27% | nt | -8% | 40µM* | -35% | 3%
COc1ccc(/C=C/C(=O)N/C(=C\c2ccco2)C(=O)NCCc2nc3ccccc3[nH]2)cc1 | ? | ? | 2% | 45µM* | ? | -11%
Clc1ccc(CN2CCc3c([nH]c4ccccc34)C2)cc1Cl | 16µM* | ? | ? | 28µM* | 32µM* | ?
CC(=O)Nc1ccc2nc3c(=O)n(C)c(=O)n(C)c3nc2c1C | -11% | nt | nt | -6%[59 µM] | 1% | 19%
CCOC(=O)N1CCN(C(=O)c2cc(OC)c(OC)c(OC)c2)CC1 | 7% | 6% | 3% | 14%[59 µM] | -4% | 37%
COc1ccccc1-c1ocnc1C(=O)Nc1ccc(N2CCOCC2)cc1N1CCOCC1 | ? | -14% | -14% | 50µM* | -15% | -13%
C[C@@H](CCc1ccccc1)NC[C@H](O)c1ccc(O)c(C(N)=O)c1 | nt | 16% | nt | -6%[12.7 µM] | nt | nt
CC(C)(C)c1cc(/C=C(\C#N)C(N)=S)cc(C(C)(C)C)c1O | nt | -22% | nt | 28µM* | nt | nt
CN(C)c1ccc(-c2cc[nH]c(=O)c2N)cc1 | 20µM* | nt | nt | nt | nt | nt
CCc1nc2nc(C)c(NS(=O)(=O)c3cccs3)c(=O)n2[nH]1 | 6% | 11% | -11% | ? | 7% | 28%
O=C(NCCc1ccccc1)c1ccc2c(c1)OCCO2 | -11% | 16% | -8% | nt | 3% | 42%
O=C1CCCCC1(c1ccccc1)c1ccccc1 | 43% | nt | 3% | nt | nt | 124%
CCCn1c(=O)c2[nH]c(-c3ccc(S(=O)(=O)O)cc3)nc2n(CCC)c1=O | -30% | nt | -15% | 21µM*! | -34% | 20%
O=[N+]([O-])c1cccc(-c2ccc3nnc(SCc4ccccn4)n3n2)c1 | -2%[11.4 µM] | -3% | 24µM* | 10% | -12% | -9%
COCc1cc(C)nc(OCC(=O)N/N=C/c2ccc(-c3cccc([N+](=O)[O-])c3)o2)c1C#N | nt | -10% | nt | 50µM* | -36% | nt
CC(C)(C)C1CCc2c(sc3nc(SCC(=O)O)nc(N)c23)C1 (stereo not given) | -12% | -2% | ? | 28µM* | -13% | 14%
Cc1ccc2onc(CC(=O)N3CCN(c4ccc(F)cc4)CC3)c2c1 | ? | nt | nt | -9%[59 µM] | -32% | -17%
Cc1ccc(C)c(-n2nnnc2SCC(=O)NCC2CCCO2)c1 (stereo not given) | 8% | nt | 8% | 9%[59 µM] | 13% | 35%
COc1ccccc1CC(=O)Nc1ccc(S(=O)(=O)N2CCCCC2)cc1 | -17% | -7% | -15% | ? | -2% | -17%
C=CCNC(=O)/C(=C\c1ccco1)NC(=O)c1ccco1 | -3% | 12% | -4% | 15%[59 µM] | -1% | 33%
O=C1c2ccccc2C(=Nc2ccccc2)C1c1cccc(Br)c1 (stereo not given) | -24% | 11% | -5% | 30%[0.501 µM] | -31% | ?
O=C(C#Cc1ccccc1)c1ccccc1 | nt | nt | 3µM* | nt | nt | nt
SMILES | JMJD2A Tudor inh | Sfp PPTase inh | PLK1 PBD inh | G9a block | BAZ2B block | HP1b binding inh
CCCOc1ccc(Cc2c(COCC)[nH]c(=S)[nH]c2=O)cc1 | -20% | 6% | ? | 45µM* | -16% | 3%
Cc1nnc(SCC2=C(C(=O)O)N3C(=O)C(NC(=O)c4cc(F)c(F)cc4Cl)C3SC2)s1 (stereo not given) | -26% | 50µM* | ? | 28µM* | 79µM* | 9%
CCc1nnc(NC(=O)CSc2nc3cc(OC)c(OC)cc3cc2C)s1 | -16% | 7% | -8% | nt | -18% | 32%
Cc1nn(-c2cc(N3CCCCC3)ccc2N)c(=O)c2ccccc12 | -16% | 7% | -9% | 3.2µM* | -3% | 0%
CCN(CC)CCCn1c2c(c(SCC(=O)Nc3ccc(F)c(F)c3)nc1=O)CCC2 | -1% | nt | -5% | -43% | -5% | 28%
COc1cccc(C2Nc3ccccc3NC3=C2C(=O)CC(C)(C)C3)c1 (stereo not given) | -4% | 21% | 4% | 20% | 5% | 30%
CCOc1ccccc1CN1CCNC(=O)C1CC(=O)NC1CCCCC1 (stereo not given) | -27% | 6% | -11% | -5%[0.0925 µM] | -18% | 40%
Cc1cc(C)cc(-c2nnc(SCC(=O)NCC3CCCO3)o2)c1 (stereo not given) | 5% | nt | -25% | nt | nt | 33%[57 µM]
O=c1oc2ccccc2c(Cl)c1CN1CCCCC1 | -8% | 16% | 12µM* | 50µM* | -16% | 33%
COC(=O)c1ccc(N=Nc2c(C)[nH]n(-c3ccccc3)c2=O)cc1 | ? | -5% | -12% | 8.9µM* | ? | ?
Cc1ccc(C(=O)OCc2nnc(-c3ccccc3)o2)cc1S(=O)(=O)N1CCOCC1 | -11% | nt | 4% | 22%[0.501 µM] | 10% | 33%
CC1CCCCC1NC(=O)CCNS(=O)(=O)c1ccc(Cl)cc1 (stereo not given) | 2% | 11% | 1% | 19% | -3% | 56%
CCN(CC)CCNC(=O)c1ccccc1N | 4% | 20% | 1% | -5%[59 µM] | -4% | 32%
CN(C)c1ccc(-c2cncnc2-n2ccnc2)cc1 | nt | -26% | nt | -9%[0.501 µM] | nt | nt
O=C1C2C3C=CC(C3)C2C(=O)N1CCc1ccccc1 (stereo not given) | -10% | 6% | -1% | 3%[0.501 µM] | ? | 25%
O=C(O)CSCc1cn2cc(Cl)ccc2n1 | ? | -10% | 0% | 50µM* | -24% | -1%
CCOC(=O)N1CCN(CCC(=O)Nc2cc(C)ccc2C)CC1 | 2% | 1% | 4% | 50µM*! | -10% | ?
CCN(CC)c1ccc(/C=C2\C(=O)N(c3nnc(C)c(=O)[nH]3)N=C2C)cc1 | 20µM* | 10µM* | ? | 50µM* | 8.9µM* | -2%
